TDP1 cell CPT = qHTS for Inhibitors of human tyrosyl-DNA phosphodiesterase 1 (TDP1): qHTS in cells in presence of CPT; Potency, µM (highest dose often 46.2 µM), without a hit: top-dose activity change, negative = growth inhibition, hits mostly inhibitors; 12% of 420,000 active; chicken DT40 Tdp1-/-;hTDP1 cells + 20 nM CPT, ATP luminescence, 48 h; note: nearly all actives have a fitted effect of over 55% in size
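Cell growth measured by CellTiter-Glo luminescence after a minimum 48 h, 37 C compound exposure with 20 nM CPT in Tdp1-knockout DT40 cells stably expressing hTDP1, seeded 400/well; qHTS titration format.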
HT1080 IDH1KD tx = qHTS for induction of synthetic lethality in tumor cells producing 2HG: qHTS for the HT-1080-IDH1KD cell line | AID 686971, 2013 | 2% of 360,000 active | HT-1080 IDH1 knockdown viability, ATP luminescence, 48 h | Potency, µM (highest dose often 46.1 µM), for inactives: top-dose activity, negative = toxicity, most hits filed as cytotoxic;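 note: 0% = DMSO wells and -100% = cell-free medium wells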
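% activity derives from luminescence (CellTiter-Glo), normalised to DMSO and no-cell wells. HT-1080-IDH1KD cells, 750/well, had 48 h compound exposure at 37 °C.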
KB-3-1 tox = qHTS assay for MDR1-selective chemotherapeutics: Primary screen using the parental adenocarcinoma cell KB-3-1. KB-3-1 viability, CellTiter-Glo ATP luminescence, 72 h. Potency, µM (series often up to 46.1 µM), usual class: cytotoxic. 1.4% of 400,000 active; note: nearly all actives have a fitted effect of over 60% in size
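KB-3-1 cells, DMEM (no phenol red) + 10% FBS; compound by pin transfer, 72 h, 37 °C. Readout: CellTiter-Glo luminescence after 10 min. Data normalized, curve-fitted.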
KB-V1 cytotox = qHTS assay for MDR1-selective chemotherapeutics: Primary screen using the drug-selected MDR subline cells KB-V1 | KB-V1 MDR cells viability, CellTiter-Glo, 72 h | Potency, µM (doses to about 46.1 µM), most hits filed as cytotoxic | 3.4% of 400,000 active; note: nearly all actives have a fitted effect of over 60% in size
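Cytotoxicity toward P-gp-expressing KB-V1 cells was determined as loss of CellTiter-Glo luminescence after 72 h at 37 degrees C. Compounds were tested in quantitative HTS format across a concentration range, with curves fitted to normalized data.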
HT1080-NT tox = qHTS for induction of synthetic lethality in tumor cells producing 2HG: qHTS for the HT-1080-NT fibrosarcoma cell line | 1.6% of 360,000 active | HT-1080-NT fibrosarcoma viability, CellTiter-Glo ATP luminescence, 48 h | Potency, µM (doses to about 46.1 µM), for inactives: at the highest dose activity, negative = less viability, actives largely listed as cytotoxic;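 note: NT is the 2HG producing partner of a matched IDH1 knockdown line; 0% = DMSO-treated cells and -100% = media-only wells without cells; nearly all actives have a fitted effect of over 55% in size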
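Luminescent CellTiter-Glo readout after 48 hours of compound exposure at 37 degrees C defined viability of HT-1080-NT cells. Activity was normalized to DMSO wells and cell-free media wells; concentration-response curves were fitted and assigned curve classes.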
TDP1 cell noCPT = qHTS for Inhibitors of human tyrosyl-DNA phosphodiesterase 1 (TDP1): qHTS in cells in absence of CPT | Potency, µM (titrated, usually from 46.2 µM), for inactives: at the top dose activity change, negative = growth inhibition, hits mostly inhibitors | DT40 Tdp1-/- hTDP1 cells, no CPT, ATP luminescence, 48 h | 15% of 420,000 active; note: nearly all actives have a fitted effect of over 55% in size
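A cellular qHTS used chicken DT40 cells lacking endogenous Tdp1 but carrying stably transfected human TDP1. Compounds were applied without camptothecin, and cell growth kinetics were judged by ATP-dependent luminescence after ≥48 hr.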
Numbers without * were called inactive; i = inactive; ? = inconclusive; nt = not tested or not shown; ! = a repeat was not active; [ ] = remark or other dose. An excerpt weighted towards active compounds, which were near 19% of everything screened. Calls come from the whole dose curve; as a rule, active = well fitted curve in the direction sought with a large enough effect; inconclusive = small, poorly fitted or top-dose-only effect, or another doubt; inactive = no such curve, though single readings can be large; an effect the other way counts as inactive or inconclusive. Unless noted, % is set by controls: 0 for no effect and ±100 for the full control effect; potency is the fitted concentration of half-maximal effect.

SMILES	TDP1 cell CPT	HT1080 IDH1KD tx	KB-3-1 tox	KB-V1 cytotox	HT1080-NT tox	TDP1 cell noCPT
COc1ccccc1OCCCn1cc(C(C)=O)c2ccccc21	?	-11%	i	?	-9%	18µM*
Cc1cccc(OP(=O)(Oc2ccccc2)OC(c2ccccc2)C(F)(F)F)c1 (stereo not given)	-22%	4%	i	i	2%	18µM*
CC(CC(C)(C)N1CC1)=NO	2.9µM*	11%	i	i	14%	3.3µM*
COC(=O)c1ccccc1C(=O)c1ccc(OCCN2CCCCC2)cc1	?	nt	nt	nt	nt	-28%
CNc1ccc2oc(C[C@H]3O[C@]4(CC[C@H]3C)O[C@H]([C@H](C)C(=O)c3ccc[nH]3)[C@H](C)C[C@H]4C)nc2c1C(=O)O	1.5µM*	nt	nt	nt	nt	1.1µM*
Oc1cc2c(cc1O)[C@H]1c3ccccc3CN[C@@H]1CC2	14µM*	nt	i	?	nt	13µM*
O=P1(N(CCCl)CCCl)NCCCO1 (stereo not given)	-2%	6%	i	i	13%	3%
CCCCn1c(O)c(C(C)=NCc2cc(OC)cc(OC)c2)c(=O)[nH]c1=O	?	-28%	i	?	-10%	?
CC(C)(O)C1O[C@H]2CC[C@@]3(C)[C@@](O)(CC[C@H]4Cc5c([nH]c6ccccc56)[C@@]43C)C2=CC1=O (stereo not given in full)	21µM*	nt	nt	nt	nt	24µM*
C=CCn1c(O)c(/C=C2/C=CC=N2)c(=O)[nH]c1=O	?	?	i	?	?	?
Fc1ccc2c(c1)nnn2C1CCN(Cc2c(Cl)cccc2Cl)CC1	18µM*	0%[9.24 µM]	i	?	1%	18µM*
OC(CN1CCC(c2c[nH]c3ccccc23)CC1)C(F)(F)F (stereo not given)	-13%	10%	i	i	-4%	-29%
COC(=O)[C@@H](Cc1ccccc1)N(Cc1ccccc1)S(=O)(=O)N(Cc1ccccc1)[C@H](Cc1ccccc1)C(=O)OC	23µM*	-1%	?	?	-1%	10µM*!
CCOc1nc(NC(C)C)nc(N2CC3CC(C2)c2cccc(=O)n2C3)n1 (stereo not given)	18µM*	0%	i	i	-1%	?
CN(C)c1ccc(C=Cc2ccnc3c(O)cccc23)cc1	?	5%	i	?	?	13µM*
O=C(O)c1cc[c]([Hg][Cl])cc1	0.65µM*	18µM*	i	i	16µM*	0.92µM*
CCOc1ccc(N(CC)S(=O)(=O)c2ccc3c(c2)oc(=O)n3C)cc1	?	-13%	?	?	-2%	-28%
CCOc1ccc(/C=C/C(=O)C(C(N)=O)=C2SCCS2)cc1	?	-1%	?	?	-5%	?
CC(C)c1ccc(N2C(=O)NC(=O)/C(=C\C=C\c3ccco3)C2=O)cc1	?	5.8µM*	?	?	4.1µM*	?
OC(c1ccccc1)(c1ccccc1)C1CN2CCC1CC2 (stereo not given)	?	-19%	i	i	-11%	?
CSc1ncc(C(=O)Nc2ccc(Cl)cc2C(=O)c2ccccc2)c(C)n1	?	nt	i	i	nt	?
CN(C)c1ccc(C(=O)N/N=C/C23CC[C@@H](O)CC2(O)CC[C@@H]2[C@@H]3CCC3(C)C(C4=CC(=O)OC4)CCC23O)cc1 (stereo not given in full)	9%	10µM*	6.5µM*	?	?	5%
CCOC(=O)c1c(NC(NC(=O)CF)C(Cl)(Cl)Cl)sc2c1CCCC2 (stereo not given)	13µM*	-10%	i	i	-8%	?
CNC(=O)OCC[N+](C)(C)C	5%	nt	nt	nt	nt	-19%
O=c1[nH]c(=O)n(-c2ccccc2)c(O)c1N=Nc1ccc(Br)cc1	0%	1%	i	i	-7%	-17%
SMILES	TDP1 cell CPT	HT1080 IDH1KD tx	KB-3-1 tox	KB-V1 cytotox	HT1080-NT tox	TDP1 cell noCPT
COc1ccc(NC(=O)c2ccccc2SCc2ccccc2)cc1	5.2µM*	-27%	?	i	-19%	4.6µM*
COc1ccc(NC(=O)C2Cc3c(-c4cccc(C(C)=O)c4)ccnc3O2)cc1OC (stereo not given)	3.3µM*	?	5.2µM*	9.2µM*	?	4.1µM*
COC(=O)C(O)(c1ccc(NC(=S)NC(=O)c2ccc(Cl)cc2Cl)c(C)c1)C(F)(F)F (stereo not given)	?	?	?	?	?	21µM*
Clc1ccc2c(c1)CCc1cccnc1C2=C1CCNCC1	6.5µM*	nt	nt	nt	nt	7.3µM*
CCOC(=O)[C@]12Cc3ccccc3[C@H]1N(CCC(=O)OC)C(=O)c1ccccc12	18µM*	?	5.2µM*	5.2µM*	?	16µM*
CCc1ccccc1NC(=O)C1CCCN(c2ncnc3onc(C)c23)C1 (stereo not given)	18µM*	nt	i	i	nt	9.2µM*
O=C(c1cnccn1)N1CCC2(CC1)CN(Cc1ccncc1)C2	6%	nt	nt	nt	nt	-10%
O=C(O)C1CC2(Cl)C(Cl)=C(Cl)C1(Cl)C2(Cl)Cl (stereo not given)	-10%	0%	i	i	2%	-26%
CC(C)[C@H]1C(=O)N2CCC[C@H]2[C@]2(O)O[C@](NC(=O)[C@@H]3C[C@@H]4c5cccc6[nH]cc(c56)C[C@H]4N(C)C3)(C(C)C)C(=O)N12	?	nt	nt	nt	nt	19µM*
COc1cc(C#Cc2c(-c3cncn3C)n(C)c3ccc(-c4cnc(N5CCOCC5)nc4)cc23)cc(OC)c1	16µM*	-5%	i	i	-10%	12µM*
CN1CCN(Cc2cc3c(cc2[N+](=O)[O-])OCO3)CC1	-8%	2%	i	i	14%	-29%
Clc1ccc2[nH]c3c(c2c1)CCNC3	?	-20%	?	?	-11%	?
Cc1cccc(NC(N)=S)c1	-23%	-4%	i	i	-13%	-18%
CC12CC[C@H]3[C@@H](CCC4(O)C[C@H](O)CCC34/C=N/NC(=O)c3ccc(O)cc3)C1(O)CCC2C1=CC(=O)OC1 (stereo not given in full)	1%	6%	i	i	0%	1%

Screening data as filed in PubChem.
